Screening results deposited in PubChem by DiRusso Lab, Biochemistry Department, University of Nebraska.
This is one part of a sample in which hits are shown more often than they occur.
Chlamy TAG = increases triacylglycerol in Chlamydomonas reinhardtii; calls only at 10 µM (by protocol); 0.84% of 44,000 active; Chlamydomonas reinhardtii TAG, Nile Red fluorescence, 72 h; call rule not given here;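 note: hits raise Nile Red signal meaning more stored TAG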
* hit, by the source's call; i = inactive; + = active, no number.

SMILES	Chlamy TAG
Cc1ccc(CN2CCC(C(=O)N3CCN(c4cccc(C)c4C)CC3)CC2)o1	i
c1ccc(N2CCN(c3ncnc4sc5c(c34)CCC5)CC2)cc1	i
CCC(C)c1ccc(OCCN2CCCC2)cc1 (centres undefined)	+
Cc1nc(C)c(-c2cc(C)c3c(C)nc(C)nc3n2)c(N)n1	i
CC(C)c1ccc([N+](=O)[O-])cc1S(=O)(=O)N1CCOCC1	i
Cc1ccc2nc(NC(=O)NC3CCCCC3)sc2c1	i
CN1CCN(c2ccc(C(=O)c3ccc(Cl)cc3)cc2[N+](=O)[O-])CC1	i
COCCNC(=O)Nc1ccc2snnc2c1	i
Cc1nn(-c2cc(N3CCN(C)CC3)ccc2[N+](=O)[O-])c(=O)c2ccccc12	i
Cc1cc(C)c(C)c(OCC(=O)NCCN2CCOCC2)c1	i
COc1ccc(CN2CCCCCC2)cc1OC	i
NC(=O)C1CCN(CC2CC3C=CC2C3)CC1 (centres undefined)	i
NS(=O)(=O)c1ccc(NC(=O)CSc2nnc(NC(=O)c3ccccc3)s2)cc1	i
Cc1cc(Cl)ccc1OCC(O)CN1CCN(C)CC1 (centres undefined)	+
COc1ccccc1N1C(=O)CC(N2CCN(S(=O)(=O)c3ccccc3)CC2)C1=O (centres undefined)	i
Clc1ccc(N2CCN(Cc3ccsc3)CC2)cc1	+
C=CCNC(=O)C(C)N(c1ccc(OCC)cc1)S(C)(=O)=O (centres undefined)	+
CCS(=O)(=O)N1CCN(CC2CC3C=CC2C3)CC1 (centres undefined)	i
O=[N+]([O-])c1ccccc1CN1CCC(N2CCCCC2)CC1	i
O=C1C(=O)N(CCCN2CCOCC2)C(c2cccs2)C1=C(O)c1ccc(Cl)cc1 (centres undefined)	i
COc1ccc(CN2CCN(CC3CC4C=CC3C4)CC2)cc1OC (centres undefined)	+
Cc1ccc(C(C)C)cc1OCCCCN1CCOCC1	+
CC(C)c1ccc(OCC(=O)N2C(C)CCCC2C)cc1 (centres undefined)	i
Fc1ccccc1Cn1nnc(-c2ccccc2)n1	i
COCCNC(=O)c1ccc(N(Cc2ccccc2)S(C)(=O)=O)cc1	i
SMILES	Chlamy TAG
CC1CCc2c(sc3ncnc(Nc4ccc5c(c4)OCCO5)c23)C1 (centres undefined)	i
CCOc1cccc(OCCN2CCCC2)c1	i
C=CCc1cc(C)ccc1OCCOCCN1CCN(C)CC1	i
COc1ccc(CN2CCC(C(=O)NCc3cccnc3)CC2)cc1OC	i
Cc1cc(C(C)(C)C)ccc1OCCN1CCN(C)CC1	+
CSc1cccc(NC(=O)CSc2nc3ccccc3s2)c1	i
COc1ccc(S(=O)(=O)N(CC(=O)Nc2ccc3c(c2)OCCO3)c2ccccc2)cc1	i
O=[N+]([O-])c1ccc(CN2CCN(c3ccccc3)CC2)o1	i
O=C(Nc1nnc(-c2cccnc2)s1)c1cccc([N+](=O)[O-])c1	i
Cc1cccc(C)c1NC(=O)c1cccc(OCc2ccccc2)c1	i
Cc1ccc(C)c(N2CCN(CC3CC4C=CC3C4)CC2)c1 (centres undefined)	+
O=C(C1CCCCC1)N1CCN(c2ccccc2F)CC1	i
C=CCNC(=O)Nc1ccc(Cl)cc1	i
Cc1ccc(OCCCN2CCOCC2)cc1C	i
O=C(NCC12CC3CC(CC(C3)C1)C2)NC1CCCCC1	i
CCC1(CC)Cc2cc(OC)c(OC)cc2C(c2ccccc2)N1 (centres undefined)	i
CC1CCCC(N2CCN(Cc3ccccc3)CC2)C1 (centres undefined)	+
O=C(c1ccco1)N1CCN(c2ccc([N+](=O)[O-])c(NC3CC3)c2)CC1	i
OC1CCN(CC2CC3C=CC2C3)CC1 (centres undefined)	i
O=C(CCN1C(=O)c2ccccc2C1=O)Nc1cccc([N+](=O)[O-])c1	i
CCn1c(SC/C=C/c2ccccc2)nnc1-c1ccncc1	i
CCc1cccc2c(=O)c(C(=O)O)c[nH]c12	i
CC(C)NC(=O)c1ccccc1NC(=O)c1ccc(F)cc1	i
COc1ccc(N2CCN(Cc3cc(OC)cc(OC)c3)CC2)cc1	i
CCOc1ccccc1NC(=O)C1CCCCC1	i
SMILES	Chlamy TAG
O=[N+]([O-])c1ccc(N2CCN(Cc3ccsc3)CC2)cc1	i
COc1cc(C2C(C(=O)c3ccco3)=C(O)C(=O)N2CCN2CCOCC2)cc(OC)c1OC (centres undefined)	i
O=C(O)C(NS(=O)(=O)c1ccc(Br)cc1)c1ccccc1 (centres undefined)	i
Cc1ccc(C(=O)Nc2ccccc2C(=O)NC(C)C)cc1[N+](=O)[O-]	+
Cc1ccccc1CSc1nnc(NC(=O)Nc2ccccc2F)s1	i
COc1ccc(NC(=O)c2ccc(C(=O)c3ccccc3)cc2)cc1	i
COc1ccc(CNCc2ccc(C)cc2C)cc1	i
O=[N+]([O-])c1ccccc1S(=O)(=O)N1CCN(CC2CC3C=CC2C3)CC1 (centres undefined)	i
CCCC(=O)Nc1ccc(NC(=O)c2ccc([N+](=O)[O-])o2)cc1	i
O=[N+]([O-])c1ccccc1S(=O)(=O)N1CCN(C2CCN(Cc3ccccc3)CC2)CC1	+
O=S1(=O)C=CC(Nc2ccc(Cl)cc2)C1 (centres undefined)	i
Cc1ccc(C)c(OCC(=O)NCc2ccc(F)cc2)c1	i
CC1(C)Oc2ccc(NC(=O)Cc3ccc(F)cc3)cc2O1	i
O=C(Nc1ccccc1C(=O)NCc1cccnc1)c1ccc(F)cc1	i
COc1ccc(Br)cc1CN1CCC(N2CCCCC2)CC1	i
OC(COc1ccc(Cl)cc1Cl)CN1CCc2ccccc2C1 (centres undefined)	i
CN(c1ccc(C(=O)NC2CCCCCC2)cc1)S(=O)(=O)c1ccccc1	+
Cc1cc(Br)ccc1OCc1nc(-c2ccncc2)no1	i
Cc1ccc(NC(=O)c2cccc(OC(C)C)c2)c([N+](=O)[O-])c1	i
Cc1cccc(N2CCN(C(=O)C3CCN(CC4CCCCC4)CC3)CC2)c1C	+
CCN(CC)c1ccc(CN2CCN(C)CC2)cc1	i
COc1ccc(S(=O)(=O)NCC2CCN(S(=O)(=O)c3ccc(OC)cc3)CC2)cc1	i
Oc1ccc(Br)cc1CN1CCC(N2CCOCC2)CC1	+
O=C(c1ccc([N+](=O)[O-])cc1)N1CCN(CCO)CC1	i
Cc1cccc(OCC(=O)Nc2cccc3c2CCCC3)c1	i
SMILES	Chlamy TAG
c1ccc(OCCCN2CCCCC2)cc1	i
Cc1cc(Cl)c(OCCOCCN2CCNCC2)c(Cl)c1	i
CCOc1ccc(OCCOCCN2CCCC2)cc1	i
CCN1CCN(Cc2ccc(N(CC)CC)cc2)CC1	+
CCCCSc1nnc2c(n1)[nH]c1ccc(C)cc12	i
O=C(Nc1ccccc1C(=O)NCc1ccccc1)c1ccccc1F	i
c1ccc(-c2nn(-c3ccccc3)[n+](-c3nnn[n-]3)n2)cc1	i
CN1CCCN(Cc2ccc([N+](=O)[O-])o2)CC1	+
c1ccc(CN2CCC(N3CCN(Cc4ccccn4)CC3)CC2)cc1	i
CCC(C)c1ccc(OCCCN2CCN(C)CC2)cc1 (centres undefined)	+
Ic1ccc(OCCCn2ccnc2)cc1	i
c1ccc(OCCN2CCCC2)cc1	i
O=C(CCSc1nc2ccccc2[nH]1)NC1CCCCC1	i
O=C(CCc1nnc(NC(=O)c2ccc(Cl)c(Cl)c2)s1)c1ccccc1	i
CN1CCN(CCOc2ccc(C(C)(C)c3ccccc3)cc2)CC1	+
